Source: PubChem
Many of the other results were omitted from the sample, so hits are more common in it than they were.
Dicer inh – human Dicer pre-microRNA cleavage inhibition | z-score at 25 µM | cat-ELCCA pre-miR-21 Dicer processing, chemiluminescence; stronger effect = higher value | Q9UPY3 | hit rate 6% among 47,000 | AID 1347074; in the data active = z-score above about 3, passing the limit was not always enough;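 also: higher signal means more uncleaved substrate so more Dicer inhibition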
Numbers stand for hits.

How did O=C1ON=C(c2ccccc2)/C1=C1\SC(C(=O)c2ccccc2)=NN1c1ccccc1 do in these assays?
Dicer inh: 3.49

How did CC(C)OC(=O)c1ccc(COC(=O)CCc2nc3ccccc3[nH]c2=O)cc1 do in these assays?
Dicer inh: 3.4

How did COCCCn1c(-c2ccc(C(C)(C)C)cc2)n[nH]c1=S do in these assays?
Dicer inh: inactive

Results for CN1C(=O)C2(/C(=C(/O)c3ccc(Cl)cc3)C(=O)C(=O)N2CCN2CCOCC2)c2ccccc21 (configuration not stated) ?
Dicer inh: inactive

What do the screens show for `COc1ccc(/C(O)=C2\C(=O)C(=O)N(CCN3CCNCC3)C2c2ccc(OC)cc2)cc1` (configuration not stated)?
Dicer inh: inactive

Results for CCOC(=O)c1c(C)c(C#N)c(NC(=O)c2ccc(Cl)cc2Cl)n1-c1ccccc1 ?
Dicer inh: inactive

Results for Cn1c(=O)c2c(O)cc(=O)n(C)c2n(C)c1=O ?
Dicer inh: inactive

What do the screens show for `CSC(=NS(=O)(=O)c1ccc(Cl)c(Cl)c1)SC`?
Dicer inh: inactive

How did Cn1c(=O)oc2cc(S(=O)(=O)Nc3ccc(O)cc3)ccc21 do in these assays?
Dicer inh: inactive

Results for Oc1c(C(c2ccccn2)N2CCCC2)ccc2cccnc12 (configuration not stated) ?
Dicer inh: inactive

What do the screens show for `O=C(O)c1ccc(N2C(=O)C3C4c5ccccc5C(c5ccccc54)C3C2=O)cc1Cl` (configuration not stated)?
Dicer inh: inactive

What do the screens show for `O=C(/C=C/Nc1cccc(Cl)c1)c1ccc(Cl)cc1`?
Dicer inh: inactive

Results for CCOC(=O)C(NC(=O)c1ccccc1Cl)(Nc1cccc(C)n1)C(F)(F)F (configuration not stated) ?
Dicer inh: inactive

Results for CCOC(=O)c1cnc(S/C=C/C(=O)c2ccccc2)nc1N ?
Dicer inh: inactive

Results for Cn1nnnc1SCC(=O)N1CCN(S(=O)(=O)c2ccccc2)C1 ?
Dicer inh: inactive

Results for CCSCCOC(=O)C1=C(C)NC2=C(C(=O)CCC2)C1c1ccc(OC)c(Br)c1 (configuration not stated) ?
Dicer inh: inactive

Results for COc1ccc(-c2cc(-c3nc4c5c(ncn4n3)CCC5)[nH]n2)cc1 ?
Dicer inh: inactive

How did Cc1ccccc1-n1c(N)cc(=O)n(Cc2cccs2)c1=O do in these assays?
Dicer inh: inactive

How did CCc1ccc(C2C3=C(Nc4c2c(=O)[nH]c(=O)n4CCOC)c2ccccc2C3=O)cc1 (configuration not stated) do in these assays?
Dicer inh: inactive

Results for Cc1cccc(-c2nc3cc(Cl)ccc3c(=O)o2)c1 ?
Dicer inh: inactive

How did Cc1ccc(S(=O)(=O)O/N=C(\N)c2ccc(C(F)(F)F)cc2)cc1 do in these assays?
Dicer inh: inactive

Results for O=C1C(=O)N(c2ccccc2)C(=S)/C1=C(\O)c1ccc(Cl)cc1 ?
Dicer inh: inactive

What do the screens show for `O=C1C(=O)N(CCCN2CCOCC2)C(c2ccccc2F)/C1=C(\O)c1ccc(Cl)cc1` (configuration not stated)?
Dicer inh: inactive

How did FC(F)(F)c1cnc(NCc2cccnc2)c(Cl)c1 do in these assays?
Dicer inh: inactive

Results for COc1cccc(Oc2ccc(NC(=O)c3cc4cc(Br)ccc4o3)cn2)c1 ?
Dicer inh: 3.1

How did O=S(=O)(c1cccs1)N1CC=C(c2ccccc2)CC1 do in these assays?
Dicer inh: inactive

How did Cc1c(S(=O)(=O)c2ccc(Cl)cc2)csc1C(=O)NCCSCc1ccc([N+](=O)[O-])cc1 do in these assays?
Dicer inh: inactive

Results for CC1=C(C(=O)OCCc2ccccc2)C(c2ccccc2F)C2=C(CC(C)(C)CC2=O)N1 (configuration not stated) ?
Dicer inh: inactive

How did CCOC(=O)c1ccc(-n2sc3c(c2=S)-c2ccccc2NC3(C)C)cc1 do in these assays?
Dicer inh: inactive

What do the screens show for `COC(=O)c1sc(N(C)C)c(C#N)c1-c1ccccc1`?
Dicer inh: inactive

What do the screens show for `Clc1ccc2sc(Sc3ccccc3)nc2c1`?
Dicer inh: inactive

How did COc1ccc(N2C(=O)CSC2=O)cc1 do in these assays?
Dicer inh: inactive

How did COCCCN1C(=O)C(=O)/C(=C(/O)c2ccc(C)cc2)C1c1ccc(N(C)C)cc1 (configuration not stated) do in these assays?
Dicer inh: 3.18

Results for CNS(=O)(=O)Cc1ccc([N+](=O)[O-])cc1 ?
Dicer inh: inactive

How did c1ccc(-c2cn3c(n2)COc2ccccc2-3)cc1 do in these assays?
Dicer inh: inactive

Results for CC(C)OC(=O)c1cccc(C(=O)Oc2ccc(Br)cc2)n1 ?
Dicer inh: 4.4

Results for CCCCCC(=O)Nc1nc2c(s1)CCc1cc(OC)ccc1-2 ?
Dicer inh: inactive

Results for CCOC(=O)/C(=N\OC)c1csc(NC(=O)c2nn(-c3ccccc3)nc2C)n1 ?
Dicer inh: inactive

How did Nc1nc2c(c(=O)[nH]1)C(c1ccc(OCc3ccc(F)cc3)cc1)CC(=O)N2 (configuration not stated) do in these assays?
Dicer inh: inactive

Results for CN(C)S(=O)(=O)c1ccc2c(c1)oc(=O)c1cc(S(=O)(=O)N(C)C)ccc12 ?
Dicer inh: inactive

Results for CC(NS(=O)(=O)c1ccc(N)cc1)C(=O)O (configuration not stated) ?
Dicer inh: inactive

How did O=C1CSC(=Nc2cc(Cl)cc(Cl)c2)N1Cc1cccs1 do in these assays?
Dicer inh: inactive

How did C[C@H](NS(=O)(=O)c1ccc(F)cc1)C(=O)O do in these assays?
Dicer inh: 5.3

How did CC1CCN(C(=O)N2c3ccccc3Sc3ccccc32)CC1 do in these assays?
Dicer inh: inactive

How did CC(C)=NN/C(N)=N/C(=S)Nc1ccccc1 do in these assays?
Dicer inh: 4

Results for COc1cc2c(cc1OC)C(c1ccc(F)cc1)CC(=O)N2 (configuration not stated) ?
Dicer inh: inactive

Results for CCCOCCOC(=O)C1=C(C)NC2=C(C(=O)CC(C)(C)C2)C1c1ccsc1 (configuration not stated) ?
Dicer inh: 5.08

What do the screens show for `O=C(c1ccccc1Br)N(Cc1cccs1)C1CCS(=O)(=O)C1` (configuration not stated)?
Dicer inh: 3.85

What do the screens show for `O=C(O)CSCC(=O)NCC1COc2ccccc2O1` (configuration not stated)?
Dicer inh: inactive

Results for Cc1cc(C)c2nc(Nc3nc(O)cc(=O)[nH]3)nc(C)c2c1 ?
Dicer inh: 5.25

How did CN(C)CCCN(Cc1ccc2c(c1)OCO2)C(=O)NC1CCCCC1 do in these assays?
Dicer inh: 4.7

Results for COCCNC(=O)c1nn2c(c1Cl)NC(c1ccc(Br)cc1)CC2C(F)(F)F (configuration not stated) ?
Dicer inh: inactive

What do the screens show for `CCN(CC)C(=S)NC(=S)c1ccc(C)cc1`?
Dicer inh: 15.9

How did O=c1c(-n2nnc3ccccc32)c2oc3ccccc3nc-2c2ccccc12 do in these assays?
Dicer inh: inactive

How did Cc1ccc(C)n1-c1ccc(SCC(=O)O)cc1 do in these assays?
Dicer inh: inactive

Results for COC(=O)c1cc(=O)n(-c2ccccc2C(F)(F)F)[nH]1 ?
Dicer inh: 3.23

What do the screens show for `CCCc1nc2sc3c(NCCN(C)C)ncnc3c2c2c1CCCC2`?
Dicer inh: inactive

How did COC(=O)CCS(=O)(=O)c1ccc(Br)cc1 do in these assays?
Dicer inh: inactive

How did COc1ccc(-n2ncc(NC(=O)NCc3cccs3)c2C)cc1 do in these assays?
Dicer inh: inactive
